High-throughput results (PubChem BioAssay)
Only some compounds are listed: those with a hit (about 6.3% of all), similar ones and a draw of the others.
tim23-1 inh = tim23-1 yeast growth inhibition; S. cerevisiae tim23-1 growth, BacTiter-Glo luminescence, 24 h; inhibition, % at 20 µM; actives 1.3% (n = 330,000); AID 463212;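 active = growth inhibition of the mutant yeast at or above 50%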;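 note: temperature-sensitive mutant grown at 25 °C; plate controls were DMSO-treated mutant yeast for no effect and medium wells lacking yeast for full effect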
Mdm2-MdmX inh = human Mdm2/MdmX binding inhibition; AID 485346; inhibition, % at 8 µM; actives 3% (n = 330,000); SaOS-2 split-luciferase Mdm2/MdmX complementation, luminescence; O15151+Q00987;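 active = inhibition of at least 50% at 8 µM in the primary screen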
TIM10 inh = TIM10 yeast growth inhibition. S. cerevisiae TIM10 strain growth, BacTiter-Glo luminescence, 24 h. inhibition, % at 10 µM. actives 1.4% (n = 330,000);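 active = inhibition of 40% or more at the single tested concentration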;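 note: wild-type TIM10 isogenic control strain grown at permissive 25 °C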
MPTP inh = permeability transition pore inhibition. isolated mouse mitochondria, Ca2+ swelling absorbance, 30 min. inhibition, % at 10 µM. actives 1.4% (n = 360,000). AID 602449;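 active = inhibition of 50% or more, scaled per plate between neutral and stimulator controls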;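 note: 0% = DMSO wells given calcium and 100% = 1 mM EGTA wells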
tim10-1 inh = inhibits growth of tim10-1 mutant yeast; S. cerevisiae tim10-1 ts strain growth, BacTiter-Glo, 24 h; inhibition, % at 20 µM; actives 2.2% (n = 330,000);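 active = inhibition of at least 40%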;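 note: mutant grown at 25 °C; 0% = DMSO wells with yeast and 100% = wells holding no yeast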
TIM10 conf = confirmation of TIM10 yeast growth inhibitors; actives 63% (n = 4,600); S. cerevisiae tim10 strain growth, BacTiter-Glo luminescence, 24 h; inhibition, % at 10 µM; shares compounds with TIM10 inh;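 active = inhibition of yeast growth at or above a set limit in either of two replicates at 10 µM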;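 note: this counterscreen used the strain with wild-type TIM10; 0% = yeast with DMSO and 100% = medium wells lacking yeast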
Numbers without * were called inactive; . = not tested or not shown.

SMILES	tim23-1 inh	Mdm2-MdmX inh	TIM10 inh	MPTP inh	tim10-1 inh	TIM10 conf
O=C(Nc1ccccc1)c1cc(C2CCCCN2S(=O)(=O)c2ccccc2)on1 (stereo unspecified)	.	.	.	0	.	.
CCC(=O)NC(=S)Nc1cccc(Cl)c1N1CCCCC1	38	17	47*	3	37	38*
CCc1ccc(-c2n[nH]nc2C2=CC(=O)C[C@H](c3ccc(F)cc3)C2)cc1	.	.	.	24	.	.
CN(CC(=O)Nc1cccc(F)c1)C(=O)c1ccc2c(c1)CC(c1ccccc1)OC2=O (stereo unspecified)	12	43	6	0	-3	.
CCOC(=O)c1sc(=NC(=O)c2ccc(C)cc2)n(C)c1C	35	-124	42*	5	9	20
COc1cc(NC(=O)c2cccs2)cc(OC)c1	29	13	70*	2	26	56*
O=C(Nc1ccccc1C(F)(F)F)NC1(C(=O)N2CCOCC2)CCCCC1	.	.	.	8	.	.
COc1ccccc1Nc1nc(Cl)nc(NC(C)(C)C)n1	18	13	42*	8	33	23
O=C(NCc1ccc(Cl)cc1)c1ccc(Br)o1	13	8	68*	0	-24	-40
O=C(Cc1cccs1)N(Cc1ccco1)C1(C(=O)NC2CCCCC2)CCCCC1	21	34	43*	1	28	10
O=C1C=C(c2cccc(Cl)c2)C[C@@H](c2ccc(Cl)cc2)C1	39	2	10	1	2	.
Cc1ccc2nc(-c3sc4nc(C)ccc4c3N)[nH]c2c1	35	-205	63*	0	19	48*
COCCNc1nc(Oc2cncc(Cl)c2)c2sccc2n1	.	.	.	0	.	.
CC(=O)Nc1ccc(NC(=O)C(C)OC(=O)CCSc2ccccc2Cl)cc1 (stereo unspecified)	4	7	97*	1	12	4
CN[C@H]1C[C@H]2c3[nH]c4ccccc4c3CCN2C(=O)[C@H]1[C@H](C)O	.	.	.	-1	.	.
O=C(NCc1ccccc1)C1c2ccccc2OCC(=O)N1CCc1c[nH]c2ccccc12 (stereo unspecified)	.	.	.	1	.	.
CC1(C(=O)NS(=O)(=O)c2ccc(F)cc2F)CCN1C(=O)CC1CCCC1 (stereo unspecified)	.	.	.	1	.	.
Oc1ccc(CN2CCN(Cc3ccccc3)CC2)c2cccnc12	-40	27	17	-3	21	.
Nc1ccc(C23CC4CC(CC(C4)C2)C3)cc1	34	8	42*	1	15	23
O=C(Cn1cnc2ccccc2c1=O)c1ccc2c(c1)OCCO2	50	-70	45*	1	26	34*
C=C(C)C(=O)Nc1ccc2nn(-c3ccccc3O)nc2c1	.	.	.	0	.	.
Cc1cc(C)c2c(N)c3ccccc3nc2n1	1	49	45*	3	36	22
Cc1nn2c(-c3ccco3)nnc2c2ccccc12	43	8	62*	1	36	48*
N/C(=N\OC(=O)c1cccc(Br)c1)c1ccccn1	47	-66	59*	1	33	42*
CCO/N=C(\N)c1[nH]ncc1Br	9	-2	9	0	8	.
SMILES	tim23-1 inh	Mdm2-MdmX inh	TIM10 inh	MPTP inh	tim10-1 inh	TIM10 conf
Cc1cccc(NC(=S)NNc2ncc(C(F)(F)F)cc2Cl)c1	25	13	15	24	10	.
c1ccc(-c2onc3cc4c(cc23)OCCO4)cc1	-3	-43	44*	-2	33	52*
C/C(=N\Nc1ccc(Cl)cc1)c1ccccn1	40	-140	52*	1	32	34*
COc1ccc(C(=O)OCC(=O)c2ccco2)cc1[N+](=O)[O-]	.	.	.	2	.	.
Brc1ccc(-c2ccc(CNCc3ccccn3)o2)cc1	11	-17	69*	0	5	23
CCOC(=O)C1CCCN(C(=O)c2ccc3[nH]c4c(c3c2)CC(C)CC4)C1 (stereo unspecified)	43	16	73*	1	23	22
O=C(O)CN1CCN(Cc2ccc(F)cc2)C1=O	5	15	0	0	-2	.
N#C/C(=C(/O)c1ccc(Br)s1)c1nc2ccccc2[nH]1	0	31	12	3	-11	.
CC(C)Sc1cc(N2CCCC2)nc(-c2ccccc2)n1	13	0	10	1	7	.
CCCCCCn1cc(CN2CC(N(C)CC)CS2(=O)=O)nn1 (stereo unspecified)	.	.	.	0	.	.
Cc1ccc2nc(N(CCCN(C)C)C(=O)CS(=O)(=O)c3ccccc3)sc2c1	9	-17	8	47	-8	.
C#CCOc1nc(Nc2cccc([N+](=O)[O-])c2)nc(OCC#C)n1	41	-15	41*	0	36	42*
Cc1ccccc1-c1cn(-c2ccccc2)c(=S)[nH]1	37	1	41*	-1	16	51*
CC1(Cc2ccc(C(F)(F)F)nc2)C(=O)Nc2cc(-c3ccccc3Cl)ccc21 (stereo unspecified)	.	.	.	2	.	.
COc1ccc(S(=O)(=O)N2CCN(CCOc3ccccc3Cl)CC2)cc1OC	24	3	97*	-2	15	9
COc1ccc2[nH]c(C)c(CCNC(=S)Nc3ccc(C)cc3)c2c1	25	22	40*	1	40	19
O=C1[C@H]2C(c3ccccc3)=NN(c3ccccc3)[C@H]2C(=O)N1c1ccccc1	44	9	49*	1	37	46*
O=C(Cc1csc(NC(=O)Nc2ccc(Cl)cc2)n1)NCc1ccccn1	-1	6	6	18	10	.
O=[N+]([O-])c1cccc(/C=C/c2nc3ccc([N+](=O)[O-])cc3[nH]2)c1	42	-5	54*	6	20	58*
COc1ccc(-n2cnc3cc(NC(=O)c4ccco4)ccc32)cc1	29	-26	66*	-1	29	54*
Cc1ccc2nc(C3CCCCC3)c(CC(C)(C)C)n2c1	.	.	.	2	.	.
CC1=C(C(=O)N2CCCCCC2)CC(CC(=O)NC2CCCC2)C(=O)N1Cc1ccc(F)cc1 (stereo unspecified)	.	.	.	0	.	.
CO/N=C(\c1nonc1N)N1CCN(c2ccc(Cl)cc2[N+](=O)[O-])CC1	36	25	43*	28	27	31*
CN(C)c1ccc(N=Nc2ccccc2C(=O)OCC(=O)N2CCCCCC2)cc1	29	2	40*	2	33	-21
CCN1C(=O)c2cccc3c(S(=O)(=O)N(C)C)ccc1c23	.	.	.	0	.	.
CCOC(=O)c1ccc2c(c1)nc(SCc1cn3ccsc3n1)n2CC	35	16	44*	-3	23	34*
